ALDH1A1 inh – blocks purified human ALDH1A1 activity | AID 1030 | 7.3% of 220,000 active | Potency, µM (series often up to 75.3 µM), for inactives: at the highest dose activity, negative = inhibition, actives largely listed as inhibitors | Purified ALDH1A1, NADH fluorescence, propionaldehyde substrate;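 further: potency means the concentration at half of the fitted maximal effect; plate controls were no enzyme wells and a reference inhibitor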
Target sequence (P00352 whole entry, looked up): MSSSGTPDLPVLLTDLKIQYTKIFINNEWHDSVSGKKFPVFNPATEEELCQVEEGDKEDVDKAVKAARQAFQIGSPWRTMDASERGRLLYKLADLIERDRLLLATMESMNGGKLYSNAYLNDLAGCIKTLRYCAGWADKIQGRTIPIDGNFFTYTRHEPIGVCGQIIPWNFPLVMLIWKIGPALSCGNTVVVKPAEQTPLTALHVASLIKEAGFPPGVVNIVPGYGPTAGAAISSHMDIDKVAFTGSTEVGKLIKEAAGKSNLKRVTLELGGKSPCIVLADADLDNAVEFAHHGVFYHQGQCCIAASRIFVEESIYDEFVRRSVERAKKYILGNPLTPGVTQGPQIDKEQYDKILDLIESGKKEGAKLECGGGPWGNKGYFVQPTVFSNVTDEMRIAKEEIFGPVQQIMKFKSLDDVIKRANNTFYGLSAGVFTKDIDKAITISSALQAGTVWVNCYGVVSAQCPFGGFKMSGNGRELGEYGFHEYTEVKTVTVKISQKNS
HPGD block – inhibitors of human 15-hydroxyprostaglandin dehydrogenase (HPGD); purified HPGD, NADH fluorescence kinetic, PGE2 substrate; Potency, µM, inactives show at the top dose activity change, negative = inhibition, most hits filed as inhibitors; AID 894; 4.3% of 150,000 active; P15428; further: potency means the concentration at half of the fitted maximal effect
Target sequence (P15428 whole entry, looked up): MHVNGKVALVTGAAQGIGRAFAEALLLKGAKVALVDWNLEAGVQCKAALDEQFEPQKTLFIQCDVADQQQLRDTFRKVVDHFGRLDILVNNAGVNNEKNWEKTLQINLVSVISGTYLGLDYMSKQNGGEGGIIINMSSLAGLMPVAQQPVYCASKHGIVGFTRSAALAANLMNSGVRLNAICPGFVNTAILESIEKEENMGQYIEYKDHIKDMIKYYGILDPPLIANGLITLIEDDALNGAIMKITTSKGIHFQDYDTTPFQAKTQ
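20 nM HPGD preincubated 15 min at room temperature with compound in 50 mM Tris-HCl pH 8, 0.01% Tween 20. Started with 1 mM NAD+ and 30 uM prostaglandin E2; NADH fluorescence (360/450 nm) read 5 times over 30-s intervals, last minus first.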
PNC assembly inh – perinucleolar compartment assembly inhibition; PC3M PTB-GFP, PNC prevalence imaging, 16 h; hits give low values; activity change (PNC), negative = inhibition, % at 10 µM; 3.1% of 140,000 active; AID 2417;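 active means readout at or below -70, meaning at least 70% loss of cells showing the perinucleolar compartment, a nuclear body marking cancer cells; inconclusive means readout between -30 and a set limit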;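 further: plate controls were DMSO wells for no effect and camptothecin positive control wells for full effect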
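Read-out is percentage of cells bearing a perinucleolar compartment, from automated 20x imaging of fixed, Hoechst-stained PC3M PTB-GFP cells. Cells were seeded 4 h, then exposed 16 h to compound (23 nl of library stock) in duplicate plates.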
IMPase inh – membrane-permeable compound that blocks inositol monophosphatase; inhibition (IP1 accumulation), % at 46.1 µM; 120,000 tested, under 10 active; CHO-M1 cells, IP1 accumulation, HTRF TR-FRET ratio; active means well fitted curve in the direction sought with a large enough effect in the signal ratio, not every such curve was filed as active; inconclusive means small, poorly fitted or top-dose-only effect, or a change in a side signal; inactive means no such curve, though single readings can be large or run the other way; the % refers to the signal ratio;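 further: cells stimulated with carbachol in lithium chloride buffer; plate controls were DMSO basal wells for no effect and reference inhibitor wells for full effect; higher means more IMPase inhibition seen as more IP1 and lower FRET ratio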
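Carbachol-driven Gq signalling in CHO-M1 cells (2000/well) generates IP1. Compounds that block IMPase raise IP1 and so reduce the FRET signal from Eu-anti-IP1 and d2-IP1 after a 10 min room-temperature lysis.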
LMNA splice mod – LMNA splicing modulation. Potency, µM (top dose mostly 46.1 µM), inactives show at the highest dose ratio change, negative = inhibition, actives largely listed as inhibitors. HeLa LMNA splicing GFP/RFP minigene ratio, 48 h. 0.01% of 200,000 active; active means well fitted inhibition curve with a large enough effect in the signal ratio, with a control signal flat, not every such curve was filed as active; inconclusive means small, poorly fitted or top-dose-only effect, or effect the other way, or a change in a side signal; the % refers to the signal ratio; further: potency means the concentration at half of the fitted maximal effect
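S3 HeLa stable clones carrying a lamin A-EGFP splicing minigene plus DsRed2 were seeded at 600 cells/well in Opti-MEM with 2% FBS, pin-dosed and incubated 48 h at 37°C. Acumen cytometry (488 nm) gave the GFP/RFP total-intensity ratio.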
Luc counter – counter-screen: inhibitors of Kinase-Glo firefly luciferase; Q27757; Kinase-Glo luciferase, ATP luminescence, 8 min; Potency, µM (titrated, usually from 38.3 µM), for inactives: at the top dose activity change, negative = inhibition, actives largely listed as inhibitors; 0.28% of 200,000 active; AID 1379; active means well fitted inhibition curve with a large enough effect; inconclusive means small, poorly fitted or top-dose-only effect; further: potency means the concentration at half of the fitted maximal effect; nearly all actives have a fitted effect of over 60% in size
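Luminescence was the read-out, taken after 8-minute incubation at ambient temperature. Luciferase turned over luciferin with 10 uM ATP in imidazole pH 7.2 buffer containing KCl, MgCl2, Tween 20 and BSA.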
Starred values were filed as active, the others as inactive; ? = inconclusive; · = no result shown; ! = a repeat was not active; [ ] = remark or other dose. Most compounds without a hit are left out; they make up all but 10% or so of the library. Unless noted, the call rests on the fitted dose curve; in most records, active means well fitted inhibition curve with a large enough effect (not every such curve was filed as active); inconclusive means small, poorly fitted or top-dose-only effect, or another doubt; inactive means no such curve, though single readings can be large or run the other way. Unless noted, on the % scale 0 is the no-effect control and ±100 the full control effect.

SMILES	ALDH1A1 inh	HPGD block	PNC assembly inh	IMPase inh	LMNA splice mod	Luc counter
CCC(CO)NCc1sccc1C (centres undefined)	20µM*	·	·	·	17%[46 µM]	-3%
COc1ccc(NC(=O)C2CCC(N3C(=O)C4C5C=CC(C5)C4C3=O)CC2)cc1 (centres undefined)	7.9µM*	-2%	10	8	-11%	3%
CCn1c(O)c(N=NC(=O)CNC(=O)c2ccco2)c2ccccc21	-5%	-3%	19	-4	?	0%
O=C(N/N=C\c1ccccn1)C1c2ccccc2Oc2ccccc21	12%	·	·	·	-27%[46 µM]	4%
c1nnc(NC2=NCCC2)s1	-1%	-13%	-111*	2	3%	-1%
CCc1nc(N[C@H](C(=O)O)C(C)C)c2oc3ccccc3c2n1	0.79µM*	·	·	·	·	·
O=C(CCc1ccccc1)NC(=S)Nc1cccc(Br)c1	?	-26%	-9	·	?	1%
CN(Cc1ccccc1)C1CC(=O)N(c2ccc(C(=O)O)cc2)C1=O (centres undefined)	28µM*	-6%	-2	-5	-13%	0%
CC(=O)c1c(C)[nH]c(C(=O)OCC(=O)Nc2ncc(Cl)c(C)c2Cl)c1C	-8%	-7%	-100*	-1	7%	-4%
COc1cccc(CN2CCN(Cc3nc(-c4cccc(F)c4F)oc3C)CC2=O)c1	25µM*	·	·	·	?	-1%
NNc1cc(C(=O)O)ccc1Cl	22µM*	·	·	·	16%[46 µM]	·
CCOC(=O)c1cnc(SC)nc1Oc1cccc(NS(=O)(=O)c2ccc(Cl)cc2)c1	0%	-12%	-100*	5	?	0%
CCOC(=O)c1c(NC(=O)COC(=O)CNC(=O)c2ccco2)sc(C)c1C	-16%	-11%	?	11	?	1%
Cc1ccc2c(CSc3nnc(N)s3)cc(=O)oc2c1	22µM*	20µM*	19	-1	4%	-6%
COC(=O)C1(Cc2ccccc2)C=C2C(=C(c3ccccc3)C(=O)C2C)CN1 (centres undefined)	25µM*	10µM*	·	·	·	-2%
Cc1onc(-c2ccccc2)c1C(=O)NC(=S)Nc1sc2c(c1C#N)CCCC2	0.5µM*	?	24	·	-19%	1%
Oc1ccc(Cl)cc1C1=Nc2ccccc2N=C(c2ccco2)C1	7%	-13%	-100*	8	12%	1%
Cc1c(Cc2ccccc2)sc(N)c1C(N)=O	16µM*	28µM*	31	4	5%	1%
COc1ccc(OCC(=O)O/N=C(\N)Cc2cccs2)cc1	-10%	-16%	15	·	1%	-2%
O=C1NC(C(=O)O)=CC(c2ccc([N+](=O)[O-])cc2)N1 (centres undefined)	14µM*	·	·	·	·	·
Cc1ccc(S(=O)(=O)n2ccc(-c3ccc(OCc4c(F)cccc4Cl)cc3)n2)cc1	4%	-6%	-100*	-15	-5%	0%
CCC(C)NC(=O)C1c2ccccc2C(=O)N1Cc1ccccc1OC (centres undefined)	8%	-1%	20	5	-7%	3%
Cc1ccccc1-n1c(-c2ccco2)n[nH]c1=S	?	?	-114*	·	-1%	-5%
O=C1CS/C(=C\[N+](=O)[O-])N1c1ccccc1	5µM*	-14%	0	6	-8%	-10%
COc1ccc(CNc2nc(-c3ccco3)nn2S(=O)(=O)c2ccc(Cl)cc2)cc1OC	·	·	·	·	16%[46 µM]	·
SMILES	ALDH1A1 inh	HPGD block	PNC assembly inh	IMPase inh	LMNA splice mod	Luc counter
CCOc1ccc(S(=O)(=O)N/N=C(\C)Cc2ccc(OC)cc2)cc1	2.8µM*	·	·	·	-19%[46 µM]	2%
CCOC(=O)N/N=C1/C[C@@H](O)[C@@H](O)[C@@H]2[C@@H]3C(=O)N(Cc4ccc5c(c4)OCO5)C(=O)[C@H]3CC[C@@H]12	4%[13.5 µM]	·	·	·	·	·
Cc1onc(-c2c(Cl)cccc2Cl)c1C(=O)Nc1ccc2c(c1)OCCO2	-2%	-19%	-17	2	3%	-2%
CC(C)CSc1nc2c(c(=O)[nH]c(=O)n2C)n1CC(O)COc1cccc2ccccc12 (centres undefined)	18µM*	13µM*	16	-5	0%	-4%
CC(=O)c1cccc(S(=O)(=O)NCCc2csc3nc(-c4ccc(F)cc4)nn23)c1	·	·	·	·	-17%[46 µM]	·
O=C(CSCC(=O)N1CCCCC1)Nc1nc(-c2cccs2)cs1	?	-19%	7	2	0%	6%
COc1ccccc1NC1SC(=O)N(c2ccccc2)C1=O (centres undefined)	5µM*	-8%	40	3	?	-7%
Cc1ccccc1CNc1nc(N(C)C)nc2c1cnn2C	·	·	·	·	5%[46 µM]	·
CCN(C(=O)c1ccccc1)c1ccc([N+](=O)[O-])cc1	5µM*	-5%	35	·	6%	-4%
COc1ccc(-c2c(C(C)=O)c(C)nc3sc4c(=O)[nH]nnc4c23)cc1	?	18µM*	26	·	16%	0%
CCCCc1ccc(NC(=O)c2cc3c(=O)n4ccccc4nc3n2C)cc1	·	·	·	·	16%[46 µM]	·
CCCCSc1nnc2n(-c3ccc(OC)cc3)c(=O)c3c4c(sc3n12)COC(C(C)C)C4 (centres undefined)	·	·	·	-1	·	·
COc1ccc(Nc2nnc(SCc3cc([N+](=O)[O-])cc4c3OCOC4)s2)cc1	?	25µM*	?	9	4%	-3%
COc1cc2[nH]c(=S)n(Cc3cccs3)c(=O)c2cc1OC	1.1µM*	·	·	·	?	-1%
COc1ccc(-c2cc(C(F)F)n3ncc(C(=O)N4CCCc5ccccc54)c3n2)cc1	11%	·	·	·	17%[46 µM]	-1%
COc1ccc(-c2cnnc(CCCn3ccnc3-c3ccccc3)n2)cc1	-6%[13.5 µM]	·	·	·	·	·
O=C(Cc1ccccc1)NCC(=O)OCC(=O)c1ccc([N+](=O)[O-])cc1	1.4µM*	-2%	?	·	-1%	2%
COc1ccccc1Cc1nc2ccccc2nc1SCC(=O)Nc1c(C)cccc1C	·	·	·	·	-15%[46 µM]	·
Cc1cccc(OCC(=O)OCc2cc(=O)n3nc(C4CCCCC4)sc3n2)c1	·	·	·	·	-6%[46 µM]	·
COc1cccc([C@@H]2Oc3ccc(Br)cc3C[C@H]2OC(=O)NS(=O)(=O)c2ccc(F)cc2)c1	3%	-9%	·	·	·	-5%
COc1cc([C@@H]2c3cc4c(cc3C(OC3OC5COC(C)OC5C(O)C3O)C3COC(=O)[C@@H]32)OCO4)cc(OC)c1O (some centres undefined)	4%	-5%	·	·	·	2%
COC(=O)c1cccc(NC(=S)NCc2ccc(Cl)cc2)c1	-14%	-26%	21	0	-1%	1%
Cc1cccc(C)c1NC(=O)CN1C(=O)c2cccc3cccc1c23	·	·	·	·	-10%[46 µM]	·
O=C(O)C[C@H](NC(=O)CP(=O)(O)O)C(=O)O.[NH-][C@@H]1CCCC[C@@H]1[NH-].[Pt]	8%[13.5 µM]	2%	·	·	·	-4%[7.66 µM]
COc1ccc(Nc2nc(Nc3ccc(OC)cc3)nc(-n3[nH]c(=O)c(C)c3C)n2)cc1	25µM*	-17%	116	1	-5%	0%
O=C(NCC(c1cccnc1)N1CCc2ccccc21)c1cccc(F)c1 (centres undefined)	·	·	·	·	8%[46 µM]	·
CC(=O)Oc1ccc(N2C(=O)C3C4C=CC(CO)(O4)C3C2=O)cc1 (centres undefined)	0.71µM*	22µM*	-18	4	8%	-2%
